Reference: PubChem BioAssay (NCI)
This is part of a sample that, as a whole, favours compounds with a hit. Of some 83,000 tested, about 20% had one in any assay.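 Percent growth is the endpoint: 0 to 100 indicates growth inhibition (40 means 60% inhibition), 0 means no net growth, and negative values indicate cell death.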 Active and inactive are the calls of the source. How the source made its calls: active means growth percent below 10; inactive means the rest.

How the values were obtained:
Experiment in all cases: NCI-60 one-dose screen, 48 h (100 = growth as untreated, 0 = no growth, -100 = all killed)
Conditions in all cases: 10 µM unless noted
SR leukemia = test system: SR leukemia
RPMI-8226 leukemia = test system: RPMI-8226 leukemia
OVCAR-8 ovarian = test system: OVCAR-8 ovarian
OVCAR-5 ovarian = test system: OVCAR-5 ovarian
OVCAR-4 ovarian = test system: OVCAR-4 ovarian
SK-OV-3 ovarian = test system: SK-OV-3 ovarian
IGROV1 ovarian = test system: IGROV1 ovarian
OVCAR-3 ovarian = test system: OVCAR-3 ovarian
HS 578T breast = test system: HS 578T breast
NCI/ADR-RES ovarian = test system: NCI/ADR-RES ovarian
T-47D breast = test system: T-47D breast
BT-549 breast = test system: BT-549 breast
MDA-MB-435 melanoma = test system: MDA-MB-435 melanoma
SW-620 colon = test system: SW-620 colon
MCF7 breast = test system: MCF7 breast
HCT-116 colon = test system: HCT-116 colon
HCC-2998 colon = test system: HCC-2998 colon
KM12 colon = test system: KM12 colon

Measured: growth

O=C(CCl)Nc1ccc2c(Nc3cc(O)ccc3Cl)ncnc2c1
active: SR leukemia -22.5% | RPMI-8226 leukemia -45.9% | OVCAR-8 ovarian -33.9% | OVCAR-5 ovarian -74.7% | OVCAR-4 ovarian -65.2% | SK-OV-3 ovarian -4.95% | IGROV1 ovarian -71.2% | OVCAR-3 ovarian -83.4% | HS 578T breast 4.71% | NCI/ADR-RES ovarian -39.8% | T-47D breast -52.4% | BT-549 breast -78.5% | MDA-MB-435 melanoma -69.4% | SW-620 colon -60.6% | MCF7 breast -57.9% | HCT-116 colon -74.5% | HCC-2998 colon -3.99% | KM12 colon -64.7%

COc1ccc2nc3ccccc3c(NCc3ccccc3)c2c1
inactive: OVCAR-8 ovarian 28.2% | OVCAR-5 ovarian 29% | OVCAR-4 ovarian 40.8% | SK-OV-3 ovarian 44.5% | IGROV1 ovarian 16.4% | OVCAR-3 ovarian 41% | HS 578T breast 25.2% | NCI/ADR-RES ovarian 18.3% | T-47D breast 35.3% | BT-549 breast 50.3% | MDA-MB-435 melanoma 33.8% | SW-620 colon 19.5% | HCT-116 colon 14.8% | KM12 colon 36.5%
active: SR leukemia 4.27% | RPMI-8226 leukemia -30.9% | MCF7 breast 4.29% | HCC-2998 colon -35.5%

Cc1ccccc1OCC(O)COc1ccccc1C
inactive: SR leukemia 114% | RPMI-8226 leukemia 107% | OVCAR-8 ovarian 91.1% | OVCAR-5 ovarian 103% | OVCAR-4 ovarian 104% | SK-OV-3 ovarian 108% | IGROV1 ovarian 85.1% | OVCAR-3 ovarian 114% | HS 578T breast 117% | NCI/ADR-RES ovarian 111% | T-47D breast 88.7% | BT-549 breast 79.4% | MDA-MB-435 melanoma 94.6% | SW-620 colon 103% | MCF7 breast 90.7% | HCT-116 colon 103% | HCC-2998 colon 573% | KM12 colon 103%

O=c1oc2c(cnc3ccccc32)cc1-c1cccs1
inactive: SR leukemia 103% | RPMI-8226 leukemia 103% | OVCAR-8 ovarian 100% | OVCAR-5 ovarian 108% | OVCAR-4 ovarian 100% | SK-OV-3 ovarian 106% | IGROV1 ovarian 99.7% | OVCAR-3 ovarian 119% | HS 578T breast 99% | NCI/ADR-RES ovarian 104% | T-47D breast 95.9% | BT-549 breast 96.9% | MDA-MB-435 melanoma 103% | SW-620 colon 103% | MCF7 breast 98.1% | HCT-116 colon 91.1% | HCC-2998 colon 117% | KM12 colon 105%

COc1cc2c3c(n(CCCCNCCCn4c5c(c6cc(OC)c(OC)cc6c4=O)C(=O)c4cc6c(cc4-5)OCO6)c(=O)c2cc1OC)-c1cc2c(cc1C3=O)OCO2
inactive: SR leukemia 66.6% | RPMI-8226 leukemia 105% | OVCAR-8 ovarian 101% | OVCAR-5 ovarian 98.6% | OVCAR-4 ovarian 102% | SK-OV-3 ovarian 96.3% | IGROV1 ovarian 95% | OVCAR-3 ovarian 98.7% | HS 578T breast 104% | NCI/ADR-RES ovarian 98.6% | T-47D breast 88.7% | BT-549 breast 106% | MDA-MB-435 melanoma 105% | SW-620 colon 95.2% | MCF7 breast 93.6% | HCT-116 colon 93.9% | HCC-2998 colon 105% | KM12 colon 93.8%

Cc1nn(-c2ccccc2)c(N2CCCCC2)c1/C=N/NC(=O)Cn1c(=O)sc2ccccc21
inactive: SR leukemia 93.9% | RPMI-8226 leukemia 65% | OVCAR-8 ovarian 81.1% | OVCAR-5 ovarian 82.9% | OVCAR-4 ovarian 79.3% | SK-OV-3 ovarian 89% | IGROV1 ovarian 67.2% | OVCAR-3 ovarian 81.9% | HS 578T breast 78.7% | NCI/ADR-RES ovarian 74.9% | T-47D breast 60.3% | BT-549 breast 79.9% | MDA-MB-435 melanoma 87.9% | SW-620 colon 81% | MCF7 breast 67.3% | HCT-116 colon 77.1% | HCC-2998 colon 68.4% | KM12 colon 54%

CCN(CC)CCOc1nc2c3ccc(Cl)cc3nn2c2ccccc12
active: SR leukemia 5.43% | RPMI-8226 leukemia -8.15% | MCF7 breast 2.07% | HCT-116 colon 5.87%
inactive: OVCAR-8 ovarian 28.6% | OVCAR-5 ovarian 34% | OVCAR-4 ovarian 35.4% | SK-OV-3 ovarian 56% | IGROV1 ovarian 10.1% | OVCAR-3 ovarian 54.6% | HS 578T breast 55.2% | NCI/ADR-RES ovarian 25.3% | T-47D breast 53.4% | BT-549 breast 70.3% | MDA-MB-435 melanoma 36.3% | SW-620 colon 19.7% | HCC-2998 colon 15.4% | KM12 colon 43.1%

O=C1Nc2ccc(F)cc2/C1=N/c1nnc(Sc2ccccc2)s1
inactive: SR leukemia 61% | RPMI-8226 leukemia 55.7% | OVCAR-8 ovarian 89.7% | OVCAR-5 ovarian 113% | OVCAR-4 ovarian 95% | SK-OV-3 ovarian 97.1% | IGROV1 ovarian 80.2% | OVCAR-3 ovarian 97.3% | HS 578T breast 94.4% | NCI/ADR-RES ovarian 85.3% | T-47D breast 61.5% | BT-549 breast 105% | MDA-MB-435 melanoma 99.7% | SW-620 colon 91.9% | MCF7 breast 22.2% | HCT-116 colon 99.3% | HCC-2998 colon 104% | KM12 colon 88%

COc1ccc(NC(=O)c2cccc(C3CCc4c(cc(OC)c(OC)c4OC)O3)c2)cc1 (stereo unspecified)
inactive: OVCAR-8 ovarian 35.1% | OVCAR-5 ovarian 64.8% | OVCAR-4 ovarian 53.1% | SK-OV-3 ovarian 26.8% | IGROV1 ovarian 37.6% | HS 578T breast 22% | T-47D breast 16% | BT-549 breast 25.9% | SW-620 colon 29% | MCF7 breast 11.3% | HCT-116 colon 14.6% | HCC-2998 colon 50.7% | KM12 colon 18.2%
active: SR leukemia 5.23% | RPMI-8226 leukemia -24.2% | OVCAR-3 ovarian 6.25% | NCI/ADR-RES ovarian 8.7% | MDA-MB-435 melanoma -10.5%

CCOC(=O)CSc1nc2sc3c(c2c(=O)n1-c1ccc([N+](=O)[O-])cc1)CCCCC3
inactive: SR leukemia 76.7% | RPMI-8226 leukemia 91.6% | OVCAR-8 ovarian 58.4% | OVCAR-5 ovarian 72.2% | OVCAR-4 ovarian 31% | SK-OV-3 ovarian 68.3% | IGROV1 ovarian 68.7% | OVCAR-3 ovarian 51.8% | HS 578T breast 39.7% | NCI/ADR-RES ovarian 84.3% | T-47D breast 76.7% | BT-549 breast 97.2% | MDA-MB-435 melanoma 77.3% | SW-620 colon 81.3% | MCF7 breast 76.2% | HCT-116 colon 51.3% | HCC-2998 colon 82% | KM12 colon 89.7%

N#Cc1nc(-c2ccc(F)cc2)oc1S(=O)(=O)N1CCN(c2ccc(F)cc2)CC1
active: SR leukemia 6.45%
inactive: RPMI-8226 leukemia 46.5% | OVCAR-8 ovarian 71.4% | OVCAR-5 ovarian 111% | OVCAR-4 ovarian 105% | SK-OV-3 ovarian 118% | IGROV1 ovarian 76% | OVCAR-3 ovarian 91% | HS 578T breast 107% | NCI/ADR-RES ovarian 94.7% | T-47D breast 85.8% | BT-549 breast 103% | MDA-MB-435 melanoma 86.8% | SW-620 colon 19% | MCF7 breast 40.9% | HCT-116 colon 46.7% | HCC-2998 colon 109% | KM12 colon 102%

N#C/C(=C\c1ccc(Cl)cc1Cl)C(=O)Nc1ncc(Cc2ccc(Cl)c(Cl)c2)s1
inactive: SR leukemia 59.6% | RPMI-8226 leukemia 92.9% | OVCAR-8 ovarian 91.6% | OVCAR-5 ovarian 71.5% | OVCAR-4 ovarian 82.8% | SK-OV-3 ovarian 96.6% | IGROV1 ovarian 85.6% | OVCAR-3 ovarian 98.9% | HS 578T breast 94.3% | NCI/ADR-RES ovarian 83.2% | T-47D breast 58.5% | BT-549 breast 111% | MDA-MB-435 melanoma 60.8% | SW-620 colon 62.6% | MCF7 breast 84% | HCT-116 colon 78.5% | HCC-2998 colon 87% | KM12 colon 80.1%

COc1ccccc1-n1c(-c2cc(O)ccc2C)cn2c3c(=O)[nH]c(=O)n(C)c3nc12
inactive: SR leukemia 86.2% | RPMI-8226 leukemia 90.7% | OVCAR-8 ovarian 66.5% | OVCAR-5 ovarian 95.3% | OVCAR-4 ovarian 98.2% | SK-OV-3 ovarian 47.4% | IGROV1 ovarian 10.3% | OVCAR-3 ovarian 65.3% | HS 578T breast 20.4% | NCI/ADR-RES ovarian 101% | T-47D breast 87.8% | BT-549 breast 100% | MDA-MB-435 melanoma 104% | SW-620 colon 106% | MCF7 breast 84.1% | HCT-116 colon 86.5% | HCC-2998 colon 98.6% | KM12 colon 108%

Fc1ccc2c(c1)c(-c1nc(-c3c[nH]c4ncccc34)cs1)cn2CCCN1CCOCC1
active: MDA-MB-435 melanoma -17.1%
inactive: SR leukemia 12.1% | RPMI-8226 leukemia 36.6% | OVCAR-8 ovarian 59.7% | OVCAR-5 ovarian 82.3% | OVCAR-4 ovarian 56.2% | SK-OV-3 ovarian 81.6% | IGROV1 ovarian 38.6% | OVCAR-3 ovarian 59.8% | HS 578T breast 38.3% | NCI/ADR-RES ovarian 59.2% | T-47D breast 38.1% | BT-549 breast 69.5% | SW-620 colon 24.9% | MCF7 breast 22% | HCT-116 colon 40.4% | HCC-2998 colon 74.3% | KM12 colon 22.5%

Cn1cc(-c2ccc3cc(-c4ccc(CC(=O)Nc5cc(C(C)(C)C)on5)cc4)cnc3c2)cn1
inactive: RPMI-8226 leukemia 19.6% | OVCAR-8 ovarian 20.4% | OVCAR-5 ovarian 56.7% | OVCAR-3 ovarian 48.9% | NCI/ADR-RES ovarian 33.1% | T-47D breast 34.5% | BT-549 breast 33% | MDA-MB-435 melanoma 17.1% | SW-620 colon 12.8% | MCF7 breast 40.8% | HCC-2998 colon 57.8%
active: SR leukemia 3.71% | OVCAR-4 ovarian -21.9% | SK-OV-3 ovarian 5.31% | IGROV1 ovarian 3.11% | HS 578T breast 9.69% | HCT-116 colon 9.3% | KM12 colon 9.57%

O=C1NC(=C(Cl)Cl)/C(=N/S(=O)(=O)N2CCCCC2)N1
active: SR leukemia -46% | RPMI-8226 leukemia -22.7% | OVCAR-8 ovarian 9.05% | IGROV1 ovarian 1.81% | OVCAR-3 ovarian -57% | SW-620 colon -62.3% | HCT-116 colon 6.37% | HCC-2998 colon 4.74% | KM12 colon 5.62%
inactive: OVCAR-5 ovarian 90.9% | OVCAR-4 ovarian 79.9% | SK-OV-3 ovarian 94% | HS 578T breast 29.1% | NCI/ADR-RES ovarian 98.5% | T-47D breast 41.6% | BT-549 breast 63.6% | MDA-MB-435 melanoma 47.6% | MCF7 breast 10.1%

Nc1nc(C(=O)N/N=C/c2ccc(N3CCOCC3)cc2)nn1-c1ccc(S(N)(=O)=O)cc1
inactive: SR leukemia 104% | RPMI-8226 leukemia 102% | OVCAR-8 ovarian 101% | OVCAR-5 ovarian 114% | OVCAR-4 ovarian 99.7% | SK-OV-3 ovarian 111% | IGROV1 ovarian 94% | OVCAR-3 ovarian 104% | HS 578T breast 104% | NCI/ADR-RES ovarian 102% | T-47D breast 108% | BT-549 breast 116% | MDA-MB-435 melanoma 104% | SW-620 colon 99.9% | MCF7 breast 103% | HCT-116 colon 101% | HCC-2998 colon 104% | KM12 colon 103%
